Records with an inconclusive call do not appear. Active and inactive are the calls of the source. Calls follow the shape of the dose curve; as a rule, active = well fitted activation curve with a large enough effect in the signal ratio in the repeat runs, with a control signal flat (not every such curve was filed as active); inconclusive = weak or mixed curves; inactive = flat fitted curve, though single readings scatter; the % refers to the signal ratio.

Here are results for 24 compounds from PubChem BioAssay (Tox21).

A short description of this assay: qHTS assay for small molecule activators of the heat shock response signaling pathway (AID 743210). Conditions: HeLa HSE-bla reporter, beta-lactamase ratio, 5 h; series mostly up to 62.6 µM. The essentials:
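HSE-bla HeLa cells (beta-lactamase reporter under heat shock response elements), plated overnight, then exposed to compounds 5 h at 37 C; LiveBLAzer B/G FRET substrate added, 2.5 h at room temperature, fluorescence intensity read.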
Turning to `O=Cc1cccc(Br)c1`, the result was inactive.
Consider `CN1[C@@H]2CC[C@H]1CC(OC(=O)C(O)c1ccccc1)C2` (some centres undefined), for which the result was inactive.
With `CCCCCCCCN1CCCC1=O`, the outcome was inactive.
As to `CCOC(=O)OC(C)OC1=C(C(=O)Nc2ccccn2)N(C)S(=O)(=O)c2ccccc21` (centres undefined), the outcome was inactive.
As for `CC(=O)NC(=O)c1ccccc1O`, the outcome was inactive.
Take `CCCCCCCC1CCCC1=O` (centres undefined): the outcome was inactive.
The entry for `[Ca+2]` is “inactive”; for `CN1CC(=O)N/C1=N/C(=O)Nc1cccc(Cl)c1` it is “inactive”; for `Cc1ccc(-c2ncc(Cl)cc2-c2ccc(S(C)(=O)=O)cc2)cn1` it is “inactive”.
For `CCCCN1C=CN(C)C1`, the outcome was inactive.
As to `CC(CC=O)CC(C)(C)C` (centres undefined), the outcome was inactive.
In the case of `CC(=O)c1ccc2ccccc2c1`, the result was inactive.
With `CCCCc1ccc2c(n1)[C@@H](c1ccc(OC)cc1C[C@H](C)C(=O)O)[C@H](C(=O)O)[C@H]2c1ccc2c(c1)OCO2`, the outcome was inactive.
`CN(C)[C@@H]1C(=O)C(C(=O)NCN2CCCC2)=C(O)[C@@]2(O)C(=O)C3=C(O)c4c(O)cccc4[C@@](C)(O)C3C[C@@H]12` (some centres undefined): the outcome was inactive.
The entry for `NS(=O)(=O)Cc1noc2ccccc12` is “inactive”.
On to `CN(C)C(=O)Oc1ccc[n+](C)c1`, for which the outcome was inactive.
As to `CCOC(=O)C1=NOC(c2ccccc2)(c2ccccc2)C1`, the outcome was inactive.
Turning to `CC/C=C\CCOC(C)OCC` (centres undefined), the result was inactive.
As to `CC(=O)C1CCCCC1=O` (centres undefined), the result was inactive.
Turning to `CCC1C(=O)OCC1Cc1cncn1C` (centres undefined), the outcome was inactive.
`O=S(=O)(O)c1cc(O)c(O)c(S(=O)(=O)O)c1`: the result was inactive.
With `CCCCCC(=O)OCCc1ccccc1`, the outcome was inactive.
The entry for `CN(C)CCCN(C)CCCN(C)C` is “inactive”.
As for `COc1ccc2cc1Oc1cc3c(cc1OC)CC[N+](C)(C)[C@H]3Cc1ccc(cc1)Oc1c(OC)c(OC)cc3c1[C@@H](C2)[N+](C)(C)CC3`, the result was inactive.
